Measured values taken from PubChem BioAssay (Tox21).
A number with no mark means an inactive call. Calls follow the shape of the full dose curve.
% is scaled to controls: 0 for no effect and ±100 for the full control effect.

Test: qHTS assay to identify small molecule agonists of the sonic hedgehog signaling (Shh) pathway (AID 1259368);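 also: NIH/3T3-derived 3T3Gli1-Luc cells carrying a stable Gli1-driven firefly luciferase reporter; nearly all actives have a fitted effect of over 15% in size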
Conditions: NIH/3T3 Gli1-Luc reporter, luciferase, 24 h; series mostly up to 92.4 µM; activity change: at the top concentration
Excerpt: National Center for Advancing Translational Sciences [NCATS]
NIH Chemical Genomics Center [NCGC]
U.S. Environmental Protection Agency [EPA]
National Institutes of Environmental Health Sciences [NIEHS]
National Toxicology Program [NTP]
The sonic hedgehog (Shh) pathway is essential for normal embryonic development. Dysregulation of the Shh pathway can cause severe developmental defects in organs. Therefore chemicals that interfere with the pathway are potential developmental toxicants. A cell line designated 3T3Gli1-Luc (DMB/OARSA/CFSAN/FDA, Laurel, MD), a NIH/3T3 derived clone containing stably integrated Gli1-Luc reporter is used to detect chemical interference of the Shh pathway, by changes in the expression of the firefly Luc gene under the control of the Gli1 transcriptional response element. This cell line was used to screen Tox21 libraries for identifying and prioritizing the potential developmental toxicants that interfere Shh pathway.
3T3 Gli1-Luc cells were dispensed at 2,000 per well in 5uL of culture medium into white solid bottom 1536-well plates (Greiner Bio-One, Monroe, NC) using a Multidrop Combi (Thermo Scientific, Waltham, MA) dispenser. The assay plates were incubated at 37 C and 5% CO2 for 4hr, and then 23nL of compounds dissolved in DMSO and positive control were transferred using a Pintool station (Wako, San Diego, CA). The assay plates were incubated at 37C and 5% CO2 for 24hr. For luciferase read, 4uL of Amplite Luciferase reporter gene assay reagent (AAT Bioquest, Inc. Sunnyvale, CA) was added to each well of the assay plates using Flying Reagent Dispenser (FRD, Aurora Discovery, San Diego, CA) and incubated at room temperature for 30min. The luminescence signal was measured using a ViewLux plate reader (Perkin Elmer, Shelton, CT).
With CCOCCC(=O)OCC the “activity change” value was 1.31%.
For Cc1ccc(N(CCO)CCO)cc1, the “activity change” value was 0.782%.
For CC(C)(C)C(O)/C=C/c1ccc2c(c1)OCO2 (stereo not given), the “activity change” value was 1.17% [at 42.5 µM, active compounds read high].
With Cc1c(C2(c3cc(Br)c(O)c(Br)c3C)OS(=O)(=O)c3ccccc32)cc(Br)c(O)c1Br the “activity change” value was -10.7%.
For CC(C)CC(O)CC(C)C, the “activity change” value was -0.176%.
With CC(C)(C)S the “activity change” value was 0.353%.
In the case of CN(C)CC/C=C1\c2ccccc2Sc2ccc(Cl)cc21, the “activity change” value is reported as -5.16% [at 42.5 µM, active compounds read high].
For CC(=O)C(C)=O, the “activity change” value was 1.32%.
For CC(C)C(=O)OCCOc1ccccc1, the “activity change” value was -0.1%.
With CC(C)C(O)C(C)(C)CO (stereo not given) the “activity change” value was -1.02%.
In the case of CCOC(=O)Oc1ccc(CCNC(=O)[C@H](CCSC)NC(C)=O)cc1OC(=O)OCC, the “activity change” value is reported as 0.406% [at 42.5 µM, active compounds read high].
With Cc1ccc(S(=O)(=O)NC(=O)NC2CCCCC2)cc1 the “activity change” value was 0.504% [at 42.5 µM, active compounds read high].
In the case of Cc1c[nH]c2ccccc12, the “activity change” value is reported as -0.912% [at 42.5 µM, active compounds read high].
In the case of CC(=O)C(=O)CC(C)C, the “activity change” value is reported as 0.487%.
With CCOC(=O)c1c(N)sc2c1CCN(Cc1ccccc1)C2 the “activity change” value was 2.66% [at 42.5 µM, active compounds read high].
In the case of CCOc1ncc(F)c(=O)[nH]1, the “activity change” value is reported as -0.865% [at 42.5 µM, active compounds read high].
With c1ccc2sc(SSc3nc4ccccc4s3)nc2c1 the activity change was 1.97% [at 18.9 µM, active compounds read high].
In the case of Cc1ccc(Cl)cc1N, the “activity change” value is reported as 2.17%.
For CN1C(CSCC(F)(F)F)Nc2cc(Cl)c(S(N)(=O)=O)cc2S1(=O)=O (stereo not given), the “activity change” value was 0.56% [at 42.5 µM, active compounds read high].
With CC(C)OC(=O)c1ccccc1C(=O)OC(C)C the “activity change” value was -1.65%.
In the case of CC(C)c1ccc(C(=O)N=C(N)N)cc1S(C)(=O)=O, the “activity change” value is reported as 1.22% [at 42.5 µM, active compounds read high].
With CCCCCCC(CO)CCCC (stereo not given) the “activity change” value was 0.461%.
With C[C@H](CS)C(=O)N1CCC[C@H]1C(=O)O the “activity change” value was 0.141% [at 42.5 µM, active compounds read high].
With CCCCCCCC(=O)Oc1c(Br)cc(C#N)cc1Br the “activity change” value was -10.9%.
For CC(C)COC(=O)c1ccc(O)cc1, the “activity change” value was 10.9%.
With CNS(=O)(=O)c1cc(C(=O)N2CCC(CCN3C4CCC3CC(n3c(C)nc5ccccc53)C4)(c3cccc(F)c3)CC2)c(Cl)cc1F (stereo not given) the “activity change” value was -8.71%.
With CCCCCCCCCCCCCCN(C)C the activity change was 1.14% [at 18.9 µM, active compounds read high].
In the case of COC(OC)OC, the “activity change” value is reported as 0.715%.
In the case of CCCCCCCCCCCCCOS(=O)(=O)O, the “activity change” value is reported as 0.165%.
With CC(CCc1ccc(O)cc1)NCCc1ccc(O)c(O)c1 (stereo not given) the “activity change” value was 1.71% [at 42.5 µM, active compounds read high].
With Cc1ccc2nc(N)[nH]c(=O)c2c1Sc1ccncc1 the “activity change” value was 0.373% [at 42.5 µM, active compounds read high].
With CCN(CC)c1ccc(C(=C2C=CC(=[N+](CC)CC)C=C2)c2ccc(S(=O)(=O)O)cc2S(=O)(=O)[O-])cc1 the “activity change” value was -10.6%.
In the case of CC1CCc2nccnc21 (stereo not given), the “activity change” value is reported as -1.33%.
For CCOC(=O)C(C)O (stereo not given), the “activity change” value was 2.63%.
With CC(=O)OCC1=C(C(=O)O)N2C(=O)[C@@H](NC(=O)CSc3ccncc3)[C@H]2SC1 the “activity change” value was 0.938% [at 42.5 µM, active compounds read high].
With CC1=CC[C@@H]2C[C@H]1C2(C)C the activity change was 0.102% [at 18.9 µM, active compounds read high].
In the case of CCC1CCC(CCC(=O)O)C1 (stereo not given), the “activity change” value is reported as -1.25%.
In the case of C1=CCC2CC=CC2C1 (stereo not given), the “activity change” value is reported as 10.7%.
For CCCCCCC(O)CCCCCCCCCCC(=O)OC (stereo not given), the “activity change” value was 0.0585%.
In the case of Cc1ccc(NC(=O)N(C)C)cc1NC(=O)N(C)C, the “activity change” value is reported as 1.24%.
